# Source: PubChem BioAssay (NCATS)
# Records with an inconclusive call do not appear. Calls of active or inactive are those of the source. Calls come from the whole dose curve; as a rule, active = well fitted inhibition curve with a large enough effect; inconclusive = small, poorly fitted or top-dose-only effect; inactive = no such curve, though single readings can be large or run the other way.
# Biological target: Retinal dehydrogenase 2 (Homo sapiens) (UniProt O94788)
# Assay: qHTS for Inhibitors of the Aldehyde Dehydrogenase Family (ALDH1A2) Confirmation screens (AID 2061314); note: nearly all actives have a fitted effect of over 65% in size
# Settings: ALDH1A2 enzyme inhibition qHTS confirmation; series mostly up to 45.9 µM; activity, negative = inhibition: at the top concentration
# % is set by controls: 0 for no effect and ±100 for the full control effect; potency is the fitted concentration of half-maximal effect.
SMILES,"activity, negative = inhibition",outcome,Potency
COc1ccc(-n2ccnc(NCc3ccc(Cl)cc3)c2=O)cc1,-10.1% (inactive),,
Cc1ccc(OCCn2c(CCNC(=O)c3ccccc3[N+](=O)[O-])nc3ccccc32)cc1,,inactive,
COc1ccnc(NC(=S)N2CCN(c3cccc(C(F)(F)F)c3)CC2)c1,,,22.5 µM (active)
O=C(O)c1cccnc1SC1=NS(=O)(=O)c2ccccc21,,,31.8 µM (active)
Cc1ccc(-c2nn3c(C)nnc3s2)cc1NCc1ccc(-c2cccc(Cl)c2)o1,,,12.7 µM (active)
COc1ccc(N2CCN(c3nc(C(=O)NCc4cccc(C)c4)cs3)CC2)cc1,-28.5% (inactive),,
Fc1c(-c2ccc3ncnc(NCc4cccs4)c3c2)ccc2c1OCO2,-19% (inactive),,
NC(=O)C1CCN(c2nccc(-c3ccc4c(c3)OCCO4)n2)CC1,,,14.2 µM (active)
CC(C)(C)OC(=O)N1CCN(c2ccc(NCc3cncc(-c4ccc(C#N)cc4)c3)cc2)CC1,,inactive,
CC(=O)N1CCN(c2ccc(NCc3ccc(-c4ccc(Br)cc4)o3)cc2)CC1,,,2.52 µM (active)
COc1ccc(S(=O)(=O)Nc2cccc(-c3ccc(N4CCCCCC4)nn3)c2)c(OC)c1,-3.6% (inactive),,
Oc1ccc(CNc2ccccc2F)c2cccnc12,,,5.65 µM (active)
N#Cc1c(-c2ccc(C(=O)c3ccc(O)cc3)cc2)no[n+]1[O-],,,0.712 µM (active)
O=C(CN1C(=O)N/C(=C\c2cccn2-c2cccc(C(=O)O)c2)C1=O)Nc1ccc(F)cc1,-23.7% (inactive),,
Cc1ccc2nc3sc(C(=O)NCCN4CCOCC4)cc3cc2c1,-11% (inactive),,
N#Cc1c(-c2ccc3c(c2)OCO3)no[n+]1[O-],,,10.1 µM (active)
